# Laboratory results from PubChem BioAssay AID818 (SRMLSC, 2007).
# The campaign covered roughly 140,000 compounds. About 2,100 (1.5%) were called active.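 Rule for the calls: active = viability at or under a set limit, the compound median less 4 SD (cut at about 6% in these data); inactive = the rest.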 Shown is part of a subset that was picked to be rich in actives.
# Test: primary screen for growth suppressors in beta-catenin knockout HCT116 cells (colon tumor, human) (AID 818);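 note: 0% = Hyamine 1622 control at 20 µM and 100% = untreated cell control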
# Conditions: CellTiter-Glo, 60 h, at 10 µM, hits give low values
row,Compound,viability
1,Cc1cc(Nc2ccccc2)nc(N)n1,93.5% (inactive)
2,CC(C)C(=O)Nc1cccc(NC(=O)c2ccc([N+](=O)[O-])cc2Cl)c1,96% (inactive)
3,COc1ccc(C2Nc3ccccc3C(=O)N2c2ccc(F)cc2)cc1Cn1nnc2ccccc21 (configuration not stated),69.3% (inactive)
4,Cc1cccc(NC(=O)NC(=S)NC(=O)c2ccccc2)c1,102% (inactive)
5,COc1ccc2nc(Nc3nc4ccc(NC(C)=O)cc4s3)sc2c1,2.25% (active)
6,O=C(NCCOCc1ccc(Cl)cc1)c1ncn[nH]1,93% (inactive)
7,COc1ccc2nc(Nc3nc4cc5c(cc4s3)OCCO5)sc2c1,90.5% (inactive)
8,Cc1ccc(NC(=O)COC(=O)CCc2nc3ccccc3n2-c2ccccc2)c(C)c1,79.9% (inactive)
9,CCCCN(CC)C(=O)c1ccccc1Oc1ccccc1,85.8% (inactive)
10,O=C(Nc1ccc2c(c1)OCCO2)c1ccncc1,100% (inactive)
11,O=C(O)c1cnn2c(C(F)(F)F)cc(-c3ccccc3)nc12,96.5% (inactive)
12,FC(F)(F)c1cccc(NC(=S)Nc2cccc(Cl)c2)c1,5.77% (active)
13,COc1cccc2sc(Nc3nc(C)c(C(C)=O)s3)nc12,5.29% (active)
14,CC(=O)Nc1ccc(SCC(=O)Nc2ccccc2Oc2ccccc2)cc1,86.2% (inactive)
15,Cc1cc2c(c(=O)n1Cc1ccco1)C(c1ccccc1)C(C#N)=C(N)O2 (configuration not stated),105% (inactive)
16,CSc1nc(N)c(C#N)c(-c2ccccc2Cl)c1C#N,89.2% (inactive)
17,Cc1ccc(C(CC(=O)O)Nc2nc(N3CCCCC3)nc(N3CCCCC3)n2)cc1 (configuration not stated),97.6% (inactive)
18,O=C(NCc1ccccc1Cl)C1CCC(CNc2c(N3CCCCC3)c(=O)c2=O)CC1 (configuration not stated),98.7% (inactive)
19,CC1(c2ccccc2)CC(C)(C)N(C(=O)c2cc([N+](=O)[O-])cc([N+](=O)[O-])c2)c2ccccc21 (configuration not stated),69% (inactive)
20,Cc1nn(-c2ccccc2)c(-n2cccc2)c1C(=O)O,95.6% (inactive)
21,CC(=O)Nc1cccc(/C(C)=N/NC(=O)c2c(-c3ccccc3Cl)noc2C)c1,54.6% (inactive)
22,NS(=O)(=O)c1ccc(N=Cc2ccc(Br)s2)cc1,101% (inactive)
